From PubChem BioAssay (NCATS)
Results filed as inconclusive are left out. Active and inactive are the calls of the source. The call rests on the fitted dose curve; in most records, active means well fitted curve in the direction sought with a large enough effect; inconclusive means small, poorly fitted or top-dose-only effect, or another doubt; inactive means no such curve, though single readings can be large; an effect the other way counts as inactive or inconclusive.

How the values were obtained:
[1] = Quantitative High-Throughput drug screen in 47 multiple myeloma cell lines against the NCATS MIPE library collection: Karpas417_ECACC cell viability assay (AID 1918961); settings: Karpas417 myeloma viability, CellTiter-Glo ATP luminescence, 48 h; viability (% of DMSO): at 45.8 µM (top of the series)
Procedure, shortened: (§1)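 Approved and investigational drugs from MIPE 4.0 were added by pin tool to 500 cells per well. After 48 hours at 37C, ATP-based CellTiter-Glo luminescence indicated remaining viability.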

[2] = Quantitative High-Throughput drug screen in 47 multiple myeloma cell lines against the NCATS MIPE library collection: KHM11_PLB cell viability assay (AID 1918962); further: nearly all actives have a fitted effect of over 35% in size
Procedure, shortened: (§2)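 Viability readout: CellTiter-Glo luminescence following 5 min room-temperature incubation with reagent. Prior exposure: 48 h, 37C, humidified 5% CO2, 500 cells per well.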

[3] = Quantitative High-Throughput drug screen in 47 multiple myeloma cell lines against the NCATS MIPE library collection: JIM3_ECACC cell viability assay (AID 1918963; further: nearly all actives have a fitted effect of over 35% in size)
Procedure, shortened: as §2

[4] = Quantitative High-Throughput drug screen in 47 multiple myeloma cell lines against the NCATS MIPE library collection: JIM1_ECACC cell viability assay (AID 1918964)
Procedure, shortened: (§3)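 Steps: seed 500 cells per well; pin-transfer MIPE 4.0 library; incubate 48 h at 37C, 5% CO2, humidified; add CellTiter-Glo, 5 min room temperature; read luminescence.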

[5] = Quantitative High-Throughput drug screen in 47 multiple myeloma cell lines against the NCATS MIPE library collection: INA6_PLB cell viability assay (AID 1918965; further: nearly all actives have a fitted effect of over 55% in size)
Procedure, shortened: as §1

[6] = Quantitative High-Throughput drug screen in 47 multiple myeloma cell lines against the NCATS MIPE library collection: JJN3_DSMZ cell viability assay (AID 1918966; further: nearly all actives have a fitted effect of over 50% in size)
Procedure, shortened: as §3

[7] = Quantitative High-Throughput drug screen in 47 multiple myeloma cell lines against the NCATS MIPE library collection: H1112_PLB cell viability assay (AID 1918967; further: nearly all actives have a fitted effect of over 30% in size)
Procedure, shortened: as §3

[8] = Quantitative High-Throughput drug screen in 47 multiple myeloma cell lines against the NCATS MIPE library collection: Karpas25_ECACC cell viability assay (AID 1918968; further: nearly all actives have a fitted effect of over 35% in size)
Procedure, shortened: as §3

[9] = Quantitative High-Throughput drug screen in 47 multiple myeloma cell lines against the NCATS MIPE library collection: KMS27_JCRB cell viability assay (AID 1918970); settings: KMS27 myeloma cells, CellTiter-Glo ATP viability, 48 h; viability (% of DMSO): at 45.8 µM (top of the series); further: nearly all actives have a fitted effect of over 30% in size
Procedure, shortened: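 ATP-based viability (CellTiter-Glo luminescence) is measured in cells treated 48 h with approved and investigational drugs at 37 °C. Controls are DMSO-only wells for full viability and media-only wells for none.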

[10] = Quantitative High-Throughput drug screen in 47 multiple myeloma cell lines against the NCATS MIPE library collection: KMS12BM_JCRB cell viability assay (AID 1918971); further: nearly all actives have a fitted effect of over 35% in size
Procedure, shortened: as §3

[11] = Quantitative High-Throughput drug screen in 47 multiple myeloma cell lines against the NCATS MIPE library collection: KMS12PE_JCRB cell viability assay (AID 1918972); further: nearly all actives have a fitted effect of over 30% in size
Procedure, shortened: as §1

[12] = Quantitative High-Throughput drug screen in 47 multiple myeloma cell lines against the NCATS MIPE library collection: KMS20_JCRB cell viability assay (AID 1918973); further: nearly all actives have a fitted effect of over 45% in size
Procedure, shortened: as §3

[13] = Quantitative High-Throughput drug screen in 47 multiple myeloma cell lines against the NCATS MIPE library collection: KMS26_JCRB cell viability assay (AID 1918975); further: nearly all actives have a fitted effect of over 45% in size
Procedure, shortened: as §3

[14] = Quantitative High-Throughput drug screen in 47 multiple myeloma cell lines against the NCATS MIPE library collection: MMM1_PLB cell viability assay (AID 1918976); further: nearly all actives have a fitted effect of over 35% in size
Procedure, shortened: (§4)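 MIPE 4.0 approved/investigational drugs; 500 cells/well; 48 h 37 °C humidified 5% CO2; CTG luminescence readout; DMSO = 100%, media = 0% viability.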

[15] = Quantitative High-Throughput drug screen in 47 multiple myeloma cell lines against the NCATS MIPE library collection: MOLP8_DSMZ cell viability assay (AID 1918977); further: nearly all actives have a fitted effect of over 45% in size
Procedure, shortened: as §4

[16] = Quantitative High-Throughput drug screen in 47 multiple myeloma cell lines against the NCATS MIPE library collection: NCIH929_DSMZ cell viability assay (AID 1918978); further: nearly all actives have a fitted effect of over 35% in size
Procedure, shortened: as §4

[17] = Quantitative High-Throughput drug screen in 47 multiple myeloma cell lines against the NCATS MIPE library collection: OCIMY1_PLB cell viability assay (AID 1918979); further: nearly all actives have a fitted effect of over 35% in size
Procedure, shortened: as §4

[18] = Quantitative High-Throughput drug screen in 47 multiple myeloma cell lines against the NCATS MIPE library collection: MM1S_ATCC cell viability assay (AID 1918980); further: nearly all actives have a fitted effect of over 45% in size
Procedure, shortened: as §4

[19] = Quantitative High-Throughput drug screen in 47 multiple myeloma cell lines against the NCATS MIPE library collection: MM1R_ATCC cell viability assay (AID 1918981); further: nearly all actives have a fitted effect of over 35% in size
Procedure, shortened: as §4

[20] = Quantitative High-Throughput drug screen in 47 multiple myeloma cell lines against the NCATS MIPE library collection: KMS21BM_JCRB cell viability assay (AID 1918974); settings: ATP luminescence, 48 h; viability: at 45.8 µM (top of the series)
Procedure, shortened: as §3

Measured: Potency
Potency means the concentration at half of the fitted maximal effect.

C[C@H](NCc1ccc(OCc2cccc(F)c2)cc1)C(N)=O
active: [1] 2.64 µM | [2] 1.48 µM | [3] 2.96 µM | [4] 3.72 µM | [5] 1.32 µM | [6] 8.33 µM | [7] 5.9 µM | [8] 2.35 µM | [9] 1.66 µM | [10] 8.33 µM | [11] 1.87 µM | [12] 2.35 µM | [13] 18.7 µM | [14] 11.8 µM | [15] 2.64 µM | [16] 2.64 µM | [17] 10.5 µM | [18] 9.35 µM | [19] 7.43 µM

Nc1ncn([C@@H]2O[C@H](CO)[C@@H](O)[C@@H]2O)c(=O)n1
active: [1] 9.35 µM | [2] 14.8 µM | [3] 4.69 µM | [4] 1.48 µM | [5] 1.18 µM | [6] 11.8 µM | [7] 18.7 µM | [8] 3.32 µM | [10] 8.33 µM | [20] 1.87 µM | [13] 13.2 µM | [16] 3.72 µM | [17] 14.8 µM | [18] 18.7 µM | [19] 14.8 µM

NC(=NCCCCCCN=C(N)N=C(N)Nc1ccc(Cl)cc1)N=C(N)Nc1ccc(Cl)cc1
active: [1] 20.9 µM | [2] 5.9 µM | [3] 8.33 µM | [4] 23.5 µM | [5] 1.66 µM | [6] 3.32 µM | [7] 2.64 µM | [8] 2.96 µM | [9] 16.6 µM | [10] 9.35 µM | [11] 16.6 µM | [12] 3.32 µM | [20] 7.43 µM | [13] 16.6 µM | [14] 20.9 µM | [15] 8.33 µM | [16] 3.32 µM | [17] 11.8 µM | [18] 2.09 µM | [19] 7.43 µM

COc1cc(O)c2c(c1)C1OC1C[C@H](O)[C@H](O)C(=O)C=CC[C@H](C)OC2=O (some centres undefined)
active: [1] 0.469 µM | [2] 0.296 µM | [3] 3.72 µM | [4] 2.96 µM | [5] 2.96 µM | [6] 5.26 µM | [7] 5.26 µM | [8] 3.32 µM | [9] 7.43 µM | [10] 1.48 µM | [11] 11.8 µM | [12] 1.18 µM | [13] 1.87 µM | [14] 18.7 µM | [15] 0.418 µM | [16] 1.48 µM | [17] 5.26 µM | [18] 2.96 µM | [19] 2.64 µM

CC(C)(N)c1ccc(-c2nc3ccccc3nc2-c2ccccc2)cc1
active: [1] 0.372 µM | [2] 8.33 µM | [3] 18.7 µM | [5] 9.35 µM | [6] 20.9 µM | [7] 14.8 µM | [8] 16.6 µM | [9] 18.7 µM | [10] 26.4 µM | [11] 7.43 µM | [12] 4.18 µM | [20] 5.26 µM | [13] 26.4 µM | [14] 18.7 µM | [16] 4.69 µM | [17] 23.5 µM | [18] 18.7 µM | [19] 26.4 µM

Cn1cc(CNCC2CCN(c3ncc(C(=O)NO)cn3)CC2)c2ccccc21
active: [1] 0.0166 µM | [2] 0.0662 µM | [3] 0.132 µM | [4] 0.0743 µM | [5] 0.001 µM | [6] 0.0296 µM | [7] 0.0332 µM | [8] 0.0118 µM | [9] 0.0166 µM | [10] 0.0235 µM | [11] 0.0372 µM | [12] 0.0296 µM | [13] 0.0166 µM | [15] 0.0132 µM | [16] 0.0209 µM | [17] 0.105 µM | [18] 0.0166 µM | [19] 0.0148 µM

COc1cc(CCc2cc(NC(=O)c3ccc(N4C[C@@H](C)N[C@@H](C)C4)cc3)n[nH]2)cc(OC)c1
active: [1] 2.35 µM | [2] 9.35 µM | [3] 14.8 µM | [4] 2.35 µM | [5] 9.35 µM | [7] 11.8 µM | [8] 16.6 µM | [9] 18.7 µM | [10] 11.8 µM | [11] 16.6 µM | [12] 4.69 µM | [13] 20.9 µM | [14] 16.6 µM | [15] 18.7 µM | [16] 10.5 µM | [18] 20.9 µM | [19] 26.4 µM

C[C@@]12C(=O)OC(=O)[C@@]1(C)C1CCC2O1
active: [1] 2.96 µM | [2] 2.35 µM | [3] 1.87 µM | [4] 0.662 µM | [5] 2.64 µM | [6] 0.662 µM | [7] 3.72 µM | [8] 1.18 µM | [9] 2.09 µM | [10] 1.66 µM | [11] 1.87 µM | [12] 2.64 µM | [14] 1.87 µM | [15] 3.72 µM | [16] 2.64 µM | [17] 5.26 µM | [18] 1.66 µM | [19] 2.35 µM
